From PubChem BioAssay (NCATS)
Inconclusive results are not listed. Unmarked numbers belong to inactive results. Active and inactive are the calls of the source. The call rests on the fitted dose curve; in most records, active means well fitted curve in the direction sought with a large enough effect; inconclusive means small, poorly fitted or top-dose-only effect, or another doubt; inactive means no such curve, though single readings can be large; an effect the other way counts as inactive or inconclusive.

assay: Quantitative highthroughput screen to assess conditional lethalithy of P12 Ichikawa cells grown in RPMI1640 with untreated serum (RPMI+s) (AID 1963881); details: ATP luminescence, 48 h; Potency: viability; series mostly up to 45.8 µM; viability: at the top concentration;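 on viability: 100% = DMSO wells and 0% = empty wells without cells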
Method in brief: (§1)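 Each medium arm—HPLM with 10% dialyzed FBS, or RPMI1640 with 5 mM glucose and 10% untreated or dialyzed FBS—was screened against an 11-point, 3-fold compound titration for 48 h at 37 °C, with CellTiter-Glo luminescence as endpoint.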
Further: nearly all actives have a fitted effect of over 35% in size.
Potency means the concentration at half of the fitted maximal effect.

Row | Compound | Potency | viability
1 | CC(=O)OCC1=C(C(=O)O)N2C(=O)[C@@H](N)[C@@H]2SC1 | 1.48 µM (active) | –
2 | C[C@]12CC[C@H]3[C@@H](CCC4=CC(=O)CC[C@@]43C)[C@H]1CC[C@H]2O | – | 102%
3 | C#C[C@]1(O)C=C[C@@H]2[C@@H]3CCC4=CC(=O)CC[C@@H]4[C@H]3CC[C@@]21CC | – | 91.1%
4 | C[C@]12CC[C@H]3[C@@H](CCC4=CC(=O)CC[C@@]43C)[C@H]1CC[C@H]2OC(=O)CCC1CCCC1 | – | 93.4%
5 | COc1ccc2c(c[n+](C)c3c4cc5c(cc4ccc23)OCO5)c1OC | 11.8 µM (active) | –

assay: Quantitative highthroughput screen to assess conditional lethalithy of SEM cells grown in Human Plasma-Like Medium with dialyzed fetal bovine serum (HPLM+ds) (AID 1963882); details: SEM B-ALL cells in HPLM+ds, CellTiter-Glo viability, 48 h; series mostly up to 45.8 µM; viability: at the top concentration
Method in brief: as §1

Row | Compound | Potency | viability
6 | Cc1ccccc1-n1c(Cn2cnc3c(N)ncnc32)nc2cccc(C)c2c1=O | 0.296 µM (active) | –
7 | CC(C)N[C@@H]1CCn2c(=O)[nH]c3cccc(c32)[C@@H]1O | – | 100%
8 | CC(C)(O)C=CC(=O)[C@](C)(O)[C@H]1[C@H](O)C[C@]2(C)[C@@H]3CC=C4[C@@H](C=C(O)C(=O)C4(C)C)[C@]3(C)C(=O)C[C@@]12C | 0.059 µM (active) | –
9 | C[C@@H]1[C@@H](C(=O)C[C@H]2O[C@@H]3O[C@]4(C)CC[C@@H]5[C@H](C)CC[C@@H]([C@H]2C)[C@@]35OO4)O[C@@H]2O[C@]3(C)CC[C@H]4[C@H](C)CC[C@@H]1[C@@]24OO3 | 26.4 µM (active) | –
10 | CC=C(C)C(=O)O[C@H]1C(C)=C2[C@@H]3OC(=O)[C@@](C)(O)[C@@]3(O)[C@@H](OC(=O)CCC)C[C@](C)(OC(C)=O)[C@@H]2[C@@H]1OC(=O)CCCCCCC | 0.059 µM (active) | –
11 | C[C@@H]1CC[C@@]2(OC1)O[C@H]1C[C@H]3[C@@H]4CC=C5C[C@@H](O[C@@H]6O[C@H](CO)[C@@H](O[C@@H]7O[C@@H](C)[C@H](O)[C@@H](O)[C@@H]7O)[C@H](O)[C@@H]6O[C@@H]6O[C@@H](C)[C@H](O)[C@@H](O)[C@@H]6O)CC[C@]5(C)[C@@H]4CC[C@]3(C)[C@@H]1[C@H]2C | 18.7 µM (active) | –
